Measurements: the supplement of paper PMC6658780
Structures can show the parent of a compound that is named as a salt. ± gives the standard deviation of the averaged measurements.

System: Escherichia coli ATCC BAA-2469
Assay: percent growth inhibition of drug + antibiotic vs DMSO control; higher = more growth inhibition
Procedure: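 Prestwick drugs tested at 20 uM and 7 uM with an antibiotic at 0.125x MIC (16 mg/L when MIC >128 mg/L) against E. coli ATCC BAA-2469 (NDM-1) in CAMHB, 384-well plates, duplicate runs. Percent growth inhibition was computed from OD600 (24 h minus 0 h) relative to DMSO wells. Drug + DMSO-only wells are also given. […]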

[1] = antibiotic (0.125x MIC): ciprofloxacin, 7 µM
[2] = antibiotic (0.125x MIC): ciprofloxacin, 20 µM
[3] = antibiotic (0.125x MIC): gentamicin, 7 µM
[4] = antibiotic (0.125x MIC): gentamicin, 20 µM
[5] = antibiotic (0.125x MIC): meropenem, 7 µM
[6] = antibiotic (0.125x MIC): meropenem, 20 µM

SMILES | percent growth inhibition [1] | percent growth inhibition [2] | percent growth inhibition [3] | percent growth inhibition [4] | percent growth inhibition [5] | percent growth inhibition [6]
Nc1nc(O)c2ncn(CCC(CO)CO)c2n1 [Penciclovir] | 7.81 ± 16% | -2.9 ± 7.2% | – | – | – | –
CO[C@H]1/C=C/O[C@@]2(C)Oc3c(C)c(O)c4c(O)c(c(/C=N/N5CCN(C)CC5)c(O)c4c3C2=O)NC(=O)/C(C)=C\C=C\[C@H](C)[C@H](O)[C@@H](C)[C@@H](O)[C@@H](C)[C@H](OC(C)=O)[C@@H]1C [Rifampicin] | 13.5 ± 3.6% | 101 ± 2.1% | – | – | – | –
O=C1NCCN1c1ncc([N+](=O)[O-])s1 [Niridazole] | 45 ± 5.1% | 86.8 ± 14% | 30.939 ± 0.024% | 99.9 ± 3.3% | 42.4 ± 9.2% | 85.3 ± 15%
Nc1nc(F)nc2c1ncn2[C@@H]1O[C@H](CO)[C@@H](O)[C@@H]1O [Fludarabine] | 36.5 ± 11% | 58.8 ± 3.8% | 31.6 ± 1.3% | 65.8 ± 12% | 28.2 ± 5.7% | 64.4 ± 8%
O=C1c2c(O)ccc(O)c2C(=O)c2c(NCCNCCO)ccc(NCCNCCO)c21 [Mitoxantrone dihydrochloride] | 6.59 ± 1.5% | 52.9 ± 1.9% | – | – | – | –
O=C(N[C@H](CO)[C@H](O)c1ccc([N+](=O)[O-])cc1)C(Cl)Cl [Chloramphenicol] | 18.4 ± 4.5% | 92.4 ± 9.2% | 38.6 ± 9.3% | 102 ± 3.6% | 40.2 ± 7% | 89.3 ± 10%
CS(=O)(=O)c1ccc([C@@H](O)[C@@H](CF)NC(=O)C(Cl)Cl)cc1 [Florfenicol] | 35.4 ± 4.7% | 88.8 ± 2.8% | – | – | – | –
C[C@H]1[C@H](NC(=O)/C(=N\OC(C)(C)C(=O)O)c2csc(N)n2)C(=O)N1S(=O)(=O)O [Aztreonam] | 0.0872 ± 14% | – | 24.6 ± 5.5% | 81.2 ± 19% | 14.9 ± 16% | –
O=c1[nH]c(=O)n([C@H]2C[C@H](O)[C@@H](CO)O2)cc1C(F)(F)F [Trifluridine] | 4.99 ± 6.6% | 25.5 ± 3.5% | 6.11 ± 0.34% | – | – | –
CO[C@H]1/C=C/O[C@@]2(C)Oc3c(C)c(O)c4c(O)c(c(/C=N/N5CCN(C6CCCC6)CC5)c(O)c4c3C2=O)NC(=O)/C(C)=C\C=C\[C@H](C)[C@H](O)[C@@H](C)[C@@H](O)[C@@H](C)[C@H](OC(C)=O)[C@@H]1C [Rifapentine] | – | 99.9 ± 4.6% | – | – | – | 96.3 ± 5.3%
NC(=O)N/N=C/c1ccc([N+](=O)[O-])o1 [Nitrofural] | – | – | 8.48 ± 6.7% | – | 4.64 ± 4% | –
O=C(O)CN(CCN(CC(=O)O)CC(=O)O)CCN(CC(=O)O)CC(=O)O [Pentetic acid] | – | – | – | – | -3.74 ± 3.2% | –
CCCCCCCCCCCCCCCC[N+](C)(C)CCN(Cc1ccc(OC)cc1)c1ncccn1 [Thonzonium bromide] | – | – | – | – | -2.72 ± 5.5% | 34.1 ± 20%
